An excerpt weighted towards active compounds, which were near 12% of everything screened.
Marburg entry inh: inhibitors of Marburg virus binding or cell entry; Potency, µM (doses to about 37.8 µM), inactives show top-dose activity change, negative = inhibition, usual class: inhibitors; 300,000 tested, 1.8% active; AID 540276; Marburg virus pseudotyped entry inhibition, cell reporter; calls by dose curve; tested in HEK293 cells; also: potency is read from the fitted curve at half-maximal effect; % is scaled to controls: 0 for no effect and ±100 for the full control effect
Lassa entry inh: Lassa virus entry inhibition; Lassa virus pseudotype entry inhibition, cell reporter; Potency, µM (titrated, usually from 37.9 µM), without a hit: at the highest dose activity change, negative = inhibition, most hits filed as inhibitors; 300,000 tested, 1.2% active; AID 540256; calls by dose curve; tested in HEK293 cells; also: potency is read from the fitted curve at half-maximal effect; % is scaled to controls: 0 for no effect and ±100 for the full control effect; nearly all actives have a fitted effect of over 50% in size
CHX counter: counter-screen for Shiga toxin inhibitors: cycloheximide protein synthesis inhibition. cell reporter, cycloheximide protein synthesis inhibition counterscreen. max response, %. 300,000 tested, 12% active. AID 2314; in the data active = max response mostly above about 13%, no sharp cut-off; inactive = mostly below about 14%; also: read at 38.3 µM for the half of the compounds with a filed dose; 0% is about no effect
Shiga inhibitor: Shiga toxin inhibition; 290,000 tested, 9.2% active; AID 2315; Vero cells, Shiga toxin protein synthesis inhibition reporter; inhibition, % at 38.7 µM; in the data active = inhibition mostly above about 28%, no sharp cut-off; inactive = mostly below about 43%; also: 0% is about no effect
Starred values were filed as active, the others as inactive; u = inconclusive; x = no result given; + = active, no number; [ ] = remark or other dose.

SMILES | Marburg entry inh | Lassa entry inh | CHX counter | Shiga inhibitor
COc1ccccc1NC(=O)Cc1c(F)cccc1Cl | u | 28.0% | -7.3 | -10.6
O=C(Nc1nc(-c2ccccc2)cs1)c1cccc([N+](=O)[O-])c1 | -18.6% | 9.2% | 50.5* | 100.0*
Cc1ccccc1CC1(CO)CCCN(C(=O)c2ccc3ncccc3c2)C1 (centres undefined) | -18.3%[14.2 µM] | -29.3% | 7.6 | -11.8
Cc1ccccc1OCC(=O)Nc1ccc2oc(=O)ccc2c1 | -17.7% | u | 33.2* | 54.1
CCC(CC)C(=O)Nc1cccc(-c2nc3ncccn3c2C)c1 | x | 8.0%[46.1 µM] | x | x
COc1ccc(NC(=O)C(=O)N/N=C(\C)CC(=O)Nc2cc(C)ccn2)c(OC)c1 | 2.4% | 3.5% | -0.4 | 7.2
COc1ccc(NC(=O)c2cc(Br)ccc2Cl)c([N+](=O)[O-])c1 | -9.7%[46.1 µM] | -12.8% | 1.4 | -1.4
Cc1ccc2nc3c(cc2c1)c(C)nn3-c1ccccc1 | x | x | -2.4 | -2.5
Cc1ccc(NC(=O)CCCn2c(=O)oc3ccccc32)c(O)c1 | x | x | 12.1* | 16.4
Cc1cccc(Cn2c(=O)n(Cc3ccc4c(c3)OCO4)c(=O)c3oc4ccccc4c32)c1 | x | -1.0%[46.1 µM] | x | x
CC[Se]CC[C@@H](N)C(=O)O | -8.1% | x | x | x
CC[C@H](C)[C@H](NC(=O)[C@H](Cc1ccc(O)cc1)NC(=O)[C@H](Cc1cnc[nH]1)NC(=O)[C@H](CCCNC(=N)N)NC(=O)[C@H](CC(C)C)NC(=O)[C@H](C)NC(=O)[C@@H](N)CO)C(=O)N[C@@H](CC(N)=O)C(=O)N[C@@H](CC(C)C)C(=O)N[C@H](C(=O)N[C@H](C(=O)N[C@@H](CCCNC(=N)N)C(=O)N[C@@H](CCC(N)=O)C(=O)N[C@@H](CCCNC(=N)N)C(=O)N[C@@H](Cc1ccc(O)cc1)C(N)=O)[C@@H](C)O)[C@@H](C)CC | x | x | -3.1 | -8.0
CC(C)NC(=O)/C(C#N)=C/c1ccc(N(C)C)o1 | 3.2% | u | 15.8* | 59.6*
CC(C)(CO)NC(=O)CCCOc1ccc(Cl)cc1Cl | -0.5% | u | 49.9* | 53.9*
COc1cc(/C=C2/C(=O)NC(=O)N(c3ccc(C)cc3)C2=O)cc(OC)c1OC | 0.0%[14.2 µM] | 2.9% | 27.0* | 67.2*
O=C(Cn1cccc1C(=O)c1ccccc1)NCc1ccc2c(c1)OCO2 | 5.8% | u | 29.3* | 52.5*
O=C1OC(c2cccs2)=N/C1=C/c1ccc(-c2cccc(C(=O)O)c2)o1 | x | x | 25.7* | 26.8
Cc1ccccc1-c1nc(C#N)c(N2CCC(C)CC2)o1 | x | x | 23.5* | 46.1*
CCOC(=O)c1cc(S(=O)(=O)N2CCN(c3ccc(C(C)=O)cc3)CC2)[nH]n1 | x | 10.8%[46.1 µM] | x | x
CCOC(=O)c1ccccc1NC(=O)N1CCC(N2CCN(Cc3ccccc3)C(=O)C2=O)CC1 | x | 7.5%[46.1 µM] | x | x
Cc1cc(O)ccc1N/C=C/c1onc(C)c1[N+](=O)[O-] | u | u | 38.7* | 64.4*
Cc1ccc(S(=O)(=O)/N=C2\C=C(Nc3cccc(C(=O)O)c3)C(=O)c3ccccc32)c(C)c1 | u | u | 24.5* | 63.9*
O=C(Nc1ccc(-c2n[nH]c(=S)o2)cc1)c1ccccc1Cl | x | x | 1.0 | 10.0
Cn1nc(C(=O)N2CCCc3ccccc32)c2ccccc2c1=O | x | x | 0.9 | -6.3
NS(=O)(=O)c1ccc(NC(=O)c2ccccc2Cl)cc1 | u | 5.0% | 1.1 | -7.0
SMILES | Marburg entry inh | Lassa entry inh | CHX counter | Shiga inhibitor
O=c1c(-c2ccc(O)cc2)coc2cc(O[C@@H]3O[C@H](CO)[C@@H](O)[C@H](O)[C@H]3O)cc(O)c12 | x | x | 26.9* | 60.7*
N#Cc1c(N)nc2c(c1-c1ccc(Br)s1)CCCC2 | -8.4% | 20.3% | -4.7 | -11.9
O=C(Nc1nc2ccsc2c(=O)s1)c1ccc(F)cc1Cl | u | 17.6% | 33.0* | 73.4*
c1cncc(-c2nn3c(Cn4nnc5ccccc54)nnc3s2)c1 | 3.26µM* | -0.2% | 2.2 | 6.2
O=C1c2ccccc2C(=O)N1CCOCCN1C(=O)c2ccccc2C1=O | 14.3% | -16.0% | -3.8 | 11.8
CCCc1cc(C(=O)NCCc2ccccc2)no1 | x | x | 53.4* | 86.5*
CCCCCn1c(NCc2ccccc2OC)nc2ccccc21 | u | -16.0%[46.1 µM] | x | x
C/C(Cn1cnc([N+](=O)[O-])n1)=N\NC(=O)c1ccc(O)cc1O | 2.6%[46.1 µM] | 26.8% | 42.1* | 86.7*
O=C(Nc1ccccc1SCC1CSc2nc3ccccc3c(=O)n21)c1ccccc1 (centres undefined) | u | u | -2.8 | 16.6
CCCc1cc(N2CCOCC2)n2nc(C)c(-c3ccccc3)c2n1 | x | x | 18.0* | -9.3
CC(NC(=O)CCNC(=O)c1ccc(C(C)(C)C)cc1)c1ccccc1 (centres undefined) | -0.6% | -1.4% | x | x
CC(=O)c1c(C)nc(-c2ccc(Cl)cc2)nc1N | 12.3%[46.1 µM] | 29.3%[46.1 µM] | 43.9* | 96.0*
Cc1nnc(SCC(=O)c2ccc(Br)cc2)s1 | 10.3% | 3.0% | 18.7* | 40.7
Cc1nc2ccccc2c(=O)n1-c1ccc(Br)cn1 | 20.5%[46.1 µM] | 14.9% | 27.0* | 55.5*
Cc1ccnc2c1ccc1ccccc12 | x | x | 16.2* | 20.9
CCOC(=O)c1nn(-c2ccc3c(c2)OCO3)cc1O | -24.2% | 16.6% | 42.6* | 107.8*
Cc1cc(C)cc(OCC(=O)Nc2ccc(N3CCCCC3)cc2)c1 | 18.6% | 11.9% | x | x
Cc1ccc(C(=O)O/N=C/c2c(C)nn(C)c2Cl)cc1 | 13.3%[46.1 µM] | 0.9%[46.1 µM] | 11.6 | -7.9
COC(=O)c1c(NC(=S)NNC(=O)c2ccc(Cl)s2)sc(C(=O)N(C)C)c1C | 4.9% | u | -3.3 | -17.6
O=C(NCCc1ccccc1)c1ccc(-n2cnnn2)cc1 | 2.0% | u | 46.7* | 60.7*
c1nnc(NC2=NCCCCC2)s1 | 13.1% | -2.8% | 21.7* | 32.3
CC(C)CC1c2[nH]c3ccccc3c2CCN1C(=O)C1CCOCC1 (centres undefined) | u | u | -3.0 | 6.5
CC(C)(C)c1ccc(OCC(=O)NCc2ccco2)c(Br)c1 | u | 1.4% | 29.5* | 57.7
CCOC(=O)C1CCCN(C(=O)CCC(=O)Nc2ccc3nc(N4CCOCC4)cc(C)c3c2)C1 (centres undefined) | 10.5% | u | 24.5* | 21.1
CSc1nc(N)n2nc(-c3ccc(Cl)cc3)cc2n1 | u | u | 47* | 86*
SMILES | Marburg entry inh | Lassa entry inh | CHX counter | Shiga inhibitor
O=C(Nc1cccc(F)c1)Nc1cnccn1 | x | x | 7.9 | 11.0
Cc1ccc(-c2nn3c(C)nnc3s2)cc1NC(=O)c1ccc(-c2cccc(Cl)c2)o1 | 9.2µM* | u | 0.1 | -6.7
COc1ccc(CNC(=O)c2csc(Cc3ccccc3)n2)cc1 | u | u | 20.8* | 63.6*
O=C(Nc1ccccc1C(=O)N/N=C/c1ccco1)c1ccccc1 | 21.4% | -0.3% | 16.6 | +
O=C(Nc1ccc2c(c1)oc1ccccc12)c1ccc2c(c1)OCO2 | u | 3.3% | 45.2* | 73.1
O=C(O)c1ccc(N2CCCCC2)cc1O | x | x | 3.1 | 19.1
Cc1cc(C)c(C(=O)/C=C/C=C/c2ccccc2)c(=O)[nH]1 | 5.5% | -13.9% | 24.9* | 51.6*
C[C@H](NC(=O)[C@@H]1CSC2c3ccccc3C(=O)N21)C(=O)NCCc1ccccc1 (some centres undefined) | x | x | 42.8* | 51.3*
COc1ccc(-c2nc(CCl)cs2)cc1OC | 22.6%[46.1 µM] | -6.4% | 29.1* | 44.9*
COC(=O)[C@@H]1[C@@H](C(=O)OC)C2(c3ccccc3-c3ccccc32)N(c2ccc(Cl)cc2)N1C#N | 10µM* | u | 7.9 | 15.9
COc1ccc(C(C(C(=O)c2cccs2)N2CCOCC2)N2CCOCC2)cc1OC (centres undefined) | -2.3% | 8.4% | 16.4* | 11.2

Screening results (PubChem)
